Experimental data reported in PubChem BioAssay (Tox21).
Several values for one entry are separate records, joined by “and”; a condition that tells them apart may be missing. Equal entries are not always repeated. Records with an inconclusive call do not appear. Activity calls are given as the source filed them. Unless noted, calls come from the whole dose curve; as a rule, active = well fitted curve in the direction sought with a large enough effect in the repeat runs; inconclusive = weak or mixed curves; inactive = no such curve, though single readings can be large; an effect the other way counts as inactive or inconclusive.

Tests used:
[1] = qHTS assay to test for compound auto fluorescence at 535 nm (green) in HEK293 cells (AID 720680)
[2] = qHTS assay to test for compound auto fluorescence at 460 nm (blue) in HEK293 cell free culture (AID 720681); note: potency is the fitted concentration of half-maximal effect
Outline: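 Blue fluorescence (Ex 405/Em 460 nm, triamterene-equivalent) was read immediately after pin transfer of compound or DMSO into medium (DMEM, 10% FBS) without cells.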

[3] = qHTS assay to test for compound auto fluorescence at 535 nm (green) in HEK293 cell free culture (AID 720682)
Outline: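 Fluorescein serves as the green reference fluorophore; each compound's intrinsic emission at 535 nm (excitation 485 nm) is reported as an equivalent amount of that dye, measured in serum-containing DMEM without cells.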

[4] = qHTS assay to test for compound auto fluorescence at 590 nm (red) in HEK293 cell free culture (AID 720683)
Outline: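 Red-channel autofluorescence of compounds in culture medium (DMEM, 10% FBS), no cells, measured at 540/590 nm. Rose Bengal sodium is the reference fluorophore for equivalence.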

[5] = qHTS assay to test for compound auto fluorescence at 590 nm (red) in HepG2 cell free culture (AID 720684)
Outline: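 Plate contents were MEM with 10% FBS plus test compound or DMSO, no cells. Fluorescence was recorded with 540 nm excitation and 590 nm emission.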

[6] = qHTS assay to test for compound auto fluorescence at 460 nm (blue) in HepG2 cell free culture (AID 720685); note: potency is the fitted concentration of half-maximal effect
Outline: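 Compound (23 nL) or DMSO pinned into cell-free MEM with 10% FBS; blue fluorescence read at 405/460 nm excitation/emission, expressed as auto-fluorescence equivalency to triamterene.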

[7] = qHTS assay to test for compound auto fluorescence at 535 nm (green) in HepG2 cell free culture (AID 720686)
[8] = qHTS assay to test for compound auto fluorescence at 460 nm (blue) in HepG2 cells (AID 720687); note: potency is the fitted concentration of half-maximal effect
Outline: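 Blue-channel autofluorescence (Ex/Em 405/460 nm, triamterene-equivalent) was measured after 1 hr compound exposure at 37 C, 5% CO2. Cells were HepG2, plated overnight at 37 C in MEM plus 10% FBS.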

[9] = target: Glucocorticoid receptor (Homo sapiens) (UniProt P04150); assay: qHTS assay to identify small molecule agonists of the glucocorticoid receptor (GR) signaling pathway (AID 720691; active = well fitted activation curve with a large enough effect in the signal ratio in the repeat runs, not every such curve was filed as active; the % refers to the signal ratio); conditions: GR-bla HeLa, beta-lactamase reporter ratio, 18 h; activation: at 62.4 µM (top of the series)
Outline: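 Beta-lactamase reporter activity, read as fluorescence intensity, was measured in GR-bla HeLa cells exposed to compounds for 18 h at 37 C and then loaded with LiveBLAzer B/G FRET substrate for 2 h at room temperature.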

[10] = target: Glucocorticoid receptor (Homo sapiens) (UniProt P04150); assay: qHTS assay to identify small molecule antagonists of the glucocorticoid receptor (GR) signaling pathway (AID 720692; active = well fitted inhibition curve with a large enough effect in the signal ratio in the repeat runs, not every such curve was filed as active; the % refers to the signal ratio; note: potency is the fitted concentration of half-maximal effect)
Outline: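 Fluorescence from cleaved LiveBLAzer B/G FRET substrate reports GRE-driven beta-lactamase in HeLa cells; compounds are tested against 5 nM dexamethasone (final) over 18 h at 37 C, substrate incubation 2 h at room temperature.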

[11] = qHTS assay to identify small molecule antagonists of the glucocorticoid receptor (GR) signaling pathway - cell viability counter screen (AID 720693); note: nearly all actives have a fitted effect of over 55% in size; note: potency is the fitted concentration of half-maximal effect
[12] = qHTS assay for identifying genotoxic compounds that show differential cytotoxicity against isogenic chicken DT40 cell lines with known DNA damage response pathways - wild type cell line (AID 743012); note: nearly all actives have a fitted effect of over 60% in size; note: potency is the fitted concentration of half-maximal effect
Outline: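 Quantitative HTS on parental DT40 cells: 40 h compound treatment at 37 C/5% CO2, with viability then determined by CellTiter-Glo luminescence. Values serve as the DNA repair-proficient reference for differential cytotoxicity.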

[13] = qHTS assay for identifying genotoxic compounds that show differential cytotoxicity against isogenic chicken DT40 cell lines with known DNA damage response pathways - Rev3 mutant cell line (AID 743014); note: nearly all actives have a fitted effect of over 55% in size; note: potency is the fitted concentration of half-maximal effect
[14] = qHTS assay for identifying genotoxic compounds that show differential cytotoxicity against isogenic chicken DT40 cell lines with known DNA damage response pathways - Rad54/Ku70 mutant cell line (AID 743015); note: nearly all actives have a fitted effect of over 60% in size; note: potency is the fitted concentration of half-maximal effect
[15] = qHTS assay to identify small molecule antagonists of the androgen receptor (AR) signaling pathway - cell viability counter screen (AID 743033; note: nearly all actives have a fitted effect of over 45% in size)
[16] = qHTS assay to identify small molecule antagonists of the androgen receptor (AR) signaling pathway using the MDA cell line - cell viability counter screen (AID 743041; note: nearly all actives have a fitted effect of over 45% in size)
Outline: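 R1881-driven MDA-kb2 AR-luc cells, 3,000/well, were dosed with library compounds for 16 h; cell health came from CellTiter-Fluor fluorescence in the reporter wells.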

[17] = target: Androgen receptor (Homo sapiens) (UniProt P10275); assay: qHTS assay to identify small molecule antagonists of the androgen receptor (AR) signaling pathway (AID 743035; active = well fitted inhibition curve with a large enough effect in the signal ratio in the repeat runs, not every such curve was filed as active; the % refers to the signal ratio; note: potency is the fitted concentration of half-maximal effect)
Outline: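 Cell line: GeneBLAzer AR-UAS-bla GripTite (HEK293). Stimulus: R1881 added after compound. Exposure: 16 h, 37C, 5% CO2. Readout: LiveBLAzer B/G FRET fluorescence after 2 h at room temperature.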

[18] = target: Androgen receptor (Homo sapiens) (UniProt P10275); assay: qHTS assay to identify small molecule agonists of the androgen receptor (AR) signaling pathway using the MDA cell line (AID 743040; note: nearly all actives have a fitted effect of over 20% in size)
Outline: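 After a 5 h incubation at 37C and 0% CO2, MDA-kb2 reporter cells were dosed with compounds in DMSO and kept 16 h under the same conditions. Luciferase activity was then read as luminescence with ONE-Glo.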

[19] = target: Androgen receptor (Homo sapiens) (UniProt P10275); assay: qHTS assay to identify small molecule agonists of the androgen receptor (AR) signaling pathway (AID 743036; active = well fitted activation curve with a large enough effect in the signal ratio in the repeat runs, with a control signal flat, not every such curve was filed as active; the % refers to the signal ratio)
Outline: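 Fluorescence from a beta-lactamase FRET substrate served as read-out in AR-UAS-bla GripTite HEK293 cells. Cells were treated with DMSO-dissolved compounds for 16 h at 37C, then with LiveBLAzer B/G substrate for 2 h at room temperature.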
% is set by controls: 0 for no effect and ±100 for the full control effect; tags give direction and shape of the fitted curve or compound fluorescence and quenching.

Sequence of Glucocorticoid receptor (Homo sapiens) (P04150 whole entry, looked up): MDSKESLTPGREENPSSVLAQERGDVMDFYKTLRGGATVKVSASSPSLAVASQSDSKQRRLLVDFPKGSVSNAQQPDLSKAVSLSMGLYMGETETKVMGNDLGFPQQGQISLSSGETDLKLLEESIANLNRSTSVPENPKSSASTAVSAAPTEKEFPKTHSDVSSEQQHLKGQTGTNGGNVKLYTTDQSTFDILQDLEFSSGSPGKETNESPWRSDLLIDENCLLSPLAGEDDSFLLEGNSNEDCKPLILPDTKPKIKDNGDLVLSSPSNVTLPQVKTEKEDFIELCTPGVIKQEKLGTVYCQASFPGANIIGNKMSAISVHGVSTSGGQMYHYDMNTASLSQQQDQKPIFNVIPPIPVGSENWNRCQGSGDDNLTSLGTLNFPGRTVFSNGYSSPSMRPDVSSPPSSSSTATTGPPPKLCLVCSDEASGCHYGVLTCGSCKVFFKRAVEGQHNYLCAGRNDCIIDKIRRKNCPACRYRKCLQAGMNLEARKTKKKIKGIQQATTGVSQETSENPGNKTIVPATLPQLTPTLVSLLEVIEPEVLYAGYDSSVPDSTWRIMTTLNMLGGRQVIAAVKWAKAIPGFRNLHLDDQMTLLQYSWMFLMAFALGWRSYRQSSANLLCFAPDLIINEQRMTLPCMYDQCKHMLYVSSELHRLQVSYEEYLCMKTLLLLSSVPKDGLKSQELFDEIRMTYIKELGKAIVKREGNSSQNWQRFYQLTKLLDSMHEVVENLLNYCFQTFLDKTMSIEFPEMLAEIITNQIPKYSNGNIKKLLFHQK
Sequence of Androgen receptor (Homo sapiens) (P10275 whole entry, looked up): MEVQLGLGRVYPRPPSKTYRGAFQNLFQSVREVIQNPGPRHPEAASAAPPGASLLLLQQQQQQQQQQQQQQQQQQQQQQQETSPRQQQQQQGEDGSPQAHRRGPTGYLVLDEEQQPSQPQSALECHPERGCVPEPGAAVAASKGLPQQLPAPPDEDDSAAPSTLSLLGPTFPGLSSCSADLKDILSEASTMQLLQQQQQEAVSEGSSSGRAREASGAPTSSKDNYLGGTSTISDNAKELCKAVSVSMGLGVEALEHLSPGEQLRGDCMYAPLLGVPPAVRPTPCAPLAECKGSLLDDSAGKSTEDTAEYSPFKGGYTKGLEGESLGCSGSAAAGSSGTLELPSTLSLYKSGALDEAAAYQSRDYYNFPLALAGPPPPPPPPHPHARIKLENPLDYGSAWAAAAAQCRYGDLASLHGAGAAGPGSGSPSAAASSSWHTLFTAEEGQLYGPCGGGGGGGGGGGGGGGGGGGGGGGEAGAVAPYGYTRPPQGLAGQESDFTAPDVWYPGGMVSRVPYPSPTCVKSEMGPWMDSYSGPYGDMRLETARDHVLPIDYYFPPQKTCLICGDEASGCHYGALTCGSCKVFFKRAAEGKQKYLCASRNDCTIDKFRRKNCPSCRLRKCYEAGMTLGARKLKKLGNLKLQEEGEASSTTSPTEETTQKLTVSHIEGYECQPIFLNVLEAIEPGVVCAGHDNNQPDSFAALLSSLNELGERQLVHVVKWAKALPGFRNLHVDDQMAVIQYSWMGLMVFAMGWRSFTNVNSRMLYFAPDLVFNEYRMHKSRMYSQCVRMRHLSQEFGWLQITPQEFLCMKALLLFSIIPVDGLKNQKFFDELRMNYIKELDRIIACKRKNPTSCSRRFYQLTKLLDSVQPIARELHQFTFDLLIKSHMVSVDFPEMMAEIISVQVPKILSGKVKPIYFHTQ

Nc1c(Cl)cc(Cl)cc1Cl
inactive: outcome [1] | Potency [2] | outcome [3] | Potency [4] | Potency [5] | Potency [6] | Potency [7] | Potency [8] | Potency [9] | Potency [10] | Potency [11] | Potency [12] | Potency [13] | Potency [14] | Potency [15] | Potency [16]

O=C(Oc1ccccc1)c1ccccc1C(=O)Oc1ccccc1
active: Potency [12] 19.3 µM | Potency [13] 34.4 µM | Potency [14] 17.2 µM | Potency [17] 49 µM
inactive: outcome [1] | Potency [2] | outcome [3] | Potency [4] | Potency [5] | Potency [6] | Potency [7] | Potency [8] | Potency [9] | Potency [10] | Potency [11] | Potency [18]

CCCCCCCCCCC=O
inactive: outcome [1] | Potency [2] | outcome [3] | Potency [4] | Potency [5] | Potency [6] | Potency [7] | Potency [8] | Potency [9] | Potency [10] | Potency [11] | Potency [12] | Potency [13] | Potency [14] | Potency [15] | Potency [17] | Potency [18] | Potency [16]

CCC(N)(CO)CO
inactive: outcome [1] | Potency [2] | outcome [3] | Potency [4] | Potency [5] | Potency [6] | Potency [7] | Potency [8] | Potency [9] | Potency [10] | Potency [11] | Potency [12] | Potency [13] | Potency [14] | Potency [15] | Potency [16]

C[C@H](CCC(=O)O)[C@H]1CC[C@H]2[C@@H]3CC[C@@H]4C[C@H](O)CC[C@]4(C)[C@H]3CC[C@]12C
active: Potency [10] 19.4 µM and 43.6 µM
inactive: outcome [1] | Potency [2] | outcome [3] | Potency [4] | Potency [5] | Potency [6] | Potency [7] | Potency [8] | Potency [9] | Potency [11] | Potency [12] | Potency [14] | Potency [15] | Potency [16]

Cc1cccc(CN2CCN(C(c3ccccc3)c3ccc(Cl)cc3)CC2)c1 (centres undefined)
inactive: fluorescence, % of fluorescein [1] 0.0512% [at 18.6 µM] | fluorescence, % of fluorescent control [2] -0.0116% [at 18.6 µM] | activity change [3] -0.0053% [at 18.6 µM] | fluorescence, % of fluorescent control [4] 0.0211% [at 18.6 µM] | fluorescence, % of Rose Bengal [5] 0.0634% [at 18.6 µM] | fluorescence, % of fluorescent control [6] -0.0261% [at 18.6 µM] | fluorescence, % of fluorescein control [7] -0.0169% [at 18.6 µM] | fluorescence, % of fluorescent control [8] -0.0938% [at 18.6 µM] | Potency [9] | Potency [10] | Potency [11] | Potency [15] | Potency [16]
active: Potency [12] 9.02 µM | Potency [13] 5.07 µM | Potency [14] 9.02 µM

CC(=O)SC[C@@H](Cc1ccccc1)C(=O)NCC(=O)OCc1ccccc1
inactive: fluorescence, % of fluorescein [1] -0.0812% [at 18.6 µM] | fluorescence, % of fluorescent control [2] 0.0019% [at 18.6 µM] | activity change [3] -0.0233% [at 18.6 µM] | fluorescence, % of fluorescent control [4] 0.587% [at 18.6 µM] | fluorescence, % of Rose Bengal [5] -0.444% [at 18.6 µM] | fluorescence, % of fluorescent control [6] -0.074% [at 18.6 µM] | fluorescence, % of fluorescein control [7] -0.0189% [at 18.6 µM] | fluorescence, % of fluorescent control [8] 0.351% [at 18.6 µM] | Potency [9] | Potency [10] | Potency [11] | Potency [12] | Potency [14] | Potency [15] | Potency [16]

C[C@H]1[C@H]2CC[C@H]3[C@@H]4CC=C5C[C@@H](N(C)C)CC[C@]5(C)[C@H]4CC[C@]23CN1C
inactive: outcome [1] | Potency [2] | outcome [3] | Potency [4] | Potency [5] | Potency [6] | Potency [7] | Potency [8] | Potency [9] | Potency [10] | Potency [11] | Potency [15] | Potency [19] | Potency [18] | Potency [16]
active: Potency [12] 15 µM | Potency [14] 16.8 µM

CCCC/C=C/CCCCO
inactive: outcome [1] | Potency [2] | outcome [3] | Potency [4] | Potency [5] | Potency [6] | Potency [7] | Potency [8] | Potency [9] | Potency [10] | Potency [11] | Potency [12] | Potency [14] | Potency [15] | Potency [16]

CCc1oc2ccccc2c1C(=O)c1cc(Br)c(O)c(Br)c1
active: Potency [10] 15.1 µM | Potency [11] 13.4 µM
inactive: outcome [1] | Potency [2] | outcome [3] | Potency [4] | Potency [5] | Potency [6] | Potency [7] | Potency [8] | Potency [9] | Potency [15] | Potency [18] | Potency [16]

CN(C)[C@@H]1C(=O)C(C(N)=O)=C(O)[C@@]2(O)C(=O)C3=C(O)c4c(O)ccc(Cl)c4[C@@H](O)[C@H]3C[C@@H]12
inactive: outcome [1] | Potency [2] | outcome [3] | Potency [4] | Potency [5] | Potency [6] | Potency [7] | Potency [8] | Potency [9] | Potency [10] | Potency [11] | Potency [12] | Potency [14] | Potency [15] | Potency [16]

CSc1cnc(C)cn1
inactive: outcome [1] | Potency [2] | outcome [3] | Potency [4] | Potency [5] | Potency [6] | Potency [7] | Potency [8] | Potency [9] | Potency [11] | Potency [12] | Potency [13] | Potency [14] | Potency [15] | Potency [16]

CCC(Cl)C(Cl)C(Cl)CC(Cl)C(Cl)C(C)Cl (centres undefined)
active: Potency [13] 54.5 µM | Potency [14] 54.5 µM
inactive: outcome [1] | Potency [2] | outcome [3] | Potency [4] | Potency [5] | Potency [6] | Potency [7] | Potency [8] | Potency [9] | Potency [11] | Potency [15] | Potency [16]

N=C1N=C(N)c2cc3ccccc3cc21
active: Potency [2] 31.6 µM | Potency [6] 28.2 µM [fluorescent] | Potency [8] 38.7 µM [fluorescent] | Potency [11] 21.9 µM | Potency [12] 9.69 µM | Potency [13] 27.3 µM | Potency [14] 27.3 µM
inactive: outcome [1] | outcome [3] | Potency [4] | Potency [5] | Potency [7]
